KAT2A inh – inhibitors of human GCN5L2 histone acetyltransferase; Q92830; GCN5L2 HAT assay, ThioGlo1 CoA-SH fluorescence; Potency, µM (series often up to 58.9 µM), inactives show at the top dose activity change, negative = inhibition, actives largely listed as inhibitors; 390,000 tested, 0.21% active; AID 504327; further: on the % scale 0 is the no-effect control and ±100 the full control effect
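Preincubate 20nM GCN5L2 with compound 15 min, RT → add 50uM ThioGlo1 + 75uM H3(1-25) + 70uM acetyl-CoA → read fluorescence 0 and 20 min. Primary qHTS; fluorescent artifacts likely.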
NPSR antag – blocks cAMP signaling of the human neuropeptide S receptor. 220,000 tested, 1% active. AID 1461. Potency, µM (series often up to 38.3 µM), for the others: at the top dose activity change, negative = inhibition, usual class: inhibitors. CHO-NPSR cells, cAMP TR-FRET, antagonist mode; further: on the % scale 0 is the no-effect control and ±100 the full control effect; nearly all actives have a fitted effect of over 50% in size
Target sequence (Q6W5P4 whole entry, looked up): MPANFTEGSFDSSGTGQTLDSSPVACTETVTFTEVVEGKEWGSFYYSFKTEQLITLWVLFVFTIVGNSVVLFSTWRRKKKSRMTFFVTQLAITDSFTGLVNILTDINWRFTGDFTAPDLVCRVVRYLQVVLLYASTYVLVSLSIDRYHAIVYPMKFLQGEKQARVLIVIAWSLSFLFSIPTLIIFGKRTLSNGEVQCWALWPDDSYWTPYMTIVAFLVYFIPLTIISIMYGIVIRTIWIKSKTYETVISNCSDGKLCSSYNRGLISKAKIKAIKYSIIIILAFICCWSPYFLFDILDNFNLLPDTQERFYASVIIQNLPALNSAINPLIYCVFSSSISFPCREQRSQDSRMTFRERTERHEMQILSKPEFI
KDM4E inh – JMJD2E (human) inhibition | B2RXH2 | JMJD2E catalytic domain, FDH-coupled NADH fluorescence (FDH is formaldehyde dehydrogenase) | Potency, µM (doses to about 57.1 µM), inactives show top-dose activity change, negative = inhibition, usual class: inhibitors | 230,000 tested, 1.6% active | AID 2147; active means well fitted inhibition curve with a large enough effect, not every such curve was filed as active; inconclusive means small, poorly fitted or top-dose-only effect, or another doubt; inactive means no such curve, though single readings can be large or run the other way;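 further: 0% = wells with enzyme and -100% = buffer wells without enzyme; nearly all actives have a fitted effect of over 50% in size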
Target sequence (B2RXH2 1-337 limits assumed): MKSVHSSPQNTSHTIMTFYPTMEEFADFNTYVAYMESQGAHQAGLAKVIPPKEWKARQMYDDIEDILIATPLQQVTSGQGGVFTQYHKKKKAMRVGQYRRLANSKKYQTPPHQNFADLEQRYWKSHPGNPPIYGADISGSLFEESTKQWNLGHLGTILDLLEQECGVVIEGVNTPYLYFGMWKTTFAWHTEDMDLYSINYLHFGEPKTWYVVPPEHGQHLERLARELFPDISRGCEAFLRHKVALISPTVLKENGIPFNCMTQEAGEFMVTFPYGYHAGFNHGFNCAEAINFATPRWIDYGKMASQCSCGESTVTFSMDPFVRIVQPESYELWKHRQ
Sfp PPTase inh – inhibitors of Bacillus subtilis Sfp phosphopantetheinyl transferase; 310,000 tested, 3.5% active; Potency, µM, for inactives: largest response in the series, negative = inhibition, most hits filed as inhibitors; Q9F4F7; Biochemical Sfp PPTase activity, qHTS;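 further: the enzyme is Sfp with the accession as filed and its product quenches rhodamine fluorescence; 0% = enzyme reaction without inhibitor and -100% = no enzyme wells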
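Fluorescence-quenching assay: 15 nM Sfp-PPTase preincubated 15 min at room temperature with compound, then 5 uM rhodamine-CoA and 12.5 uM BHQ-2-labelled YbbR peptide added. Fluorescence (ex 525/em 598 nm) read at start and after 30 min; difference gives rate.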
Epigenetic derep – regulators of epigenetic silencing causing reporter derepression in mouse cells; 280,000 tested, 0.2% active; AID 1865; Potency, µM (titrated, usually from 53.9 µM), without a hit: at the top dose GFP activation, hits mostly activators; murine LDR cells, GFP reporter derepression, 30 h; further: % of control where 0% means no effect; nearly all actives have a fitted effect of over 60% in size
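Reporter derepression read as number of fluorescent GFP-positive objects, 20-120 um in size, counted by laser-scanning cytometer. Mouse LDR line with an epigenetically silenced CMV-GFP locus; compound incubation 30 h, 37 C.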
IMPase Li cell – IMPase inhibition in cells with lithium potentiation; CHO-M1 cells, IP1 TR-FRET (IP-One), carbachol + lithium; Potency, µM (doses to about 59.4 µM), for inactives: at the highest dose activity, negative = IMPase inhibition, usual class: inhibitors; 210,000 tested, 0.35% active; AID 1457;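 further: IP1 builds up when IMPase is blocked and the TR-FRET signal falls; plate controls were basal vehicle for no effect and high inhibitor control for full effect; nearly all actives have a fitted effect of over 50% in size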
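IP1 accumulation measured by competitive TR-FRET in lysed CHO-M1 cells after 30 min compound exposure at 37C, with a small lithium addition to potentiate weak responses. Hill-equation AC50 from ratio and donor-channel data.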
* hit, by the source's call; ? = inconclusive; · = no result given; ! = not active in a repeat; [ ] = remark or other dose. Sampled rows, rich in hits. Any-hit rate of the full collection: about 3.6%. Unless noted, the call rests on the fitted dose curve; in most records, active means well fitted curve in the direction sought with a large enough effect; inconclusive means small, poorly fitted or top-dose-only effect, or another doubt; inactive means no such curve, though single readings can be large; an effect the other way counts as inactive or inconclusive. Potency means the concentration at half of the fitted maximal effect.

SMILES | KAT2A inh | NPSR antag | KDM4E inh | Sfp PPTase inh | Epigenetic derep | IMPase Li cell
COC(=O)CCCC1=CC2=C(c3ccccc3)C(=O)C(C)(OC(=O)C3CCCC3)C(=O)C2=CO1 (centres undefined) | · | · | 2% | -5% | 0% | 1%
COC1=C(Nc2ccccc2OC)C(=O)c2ccccc2C1=O | -3% | -26% | ? | -18% | 0% | ·
COc1ccccc1NC(=O)CSc1nc(-c2ccc(C(C)(C)C)cc2)c(C#N)c(=O)[nH]1 | ? | · | · | · | -1% | ·
Cc1cc(C)cc(-n2c(C)cc(/C=C3\C(=N)N4N=C(CC(C)C)SC4=NC3=O)c2C)c1 | -7% | ? | ? | -10% | -3% | 13%
Cc1cc(C)n2c(SCC(=O)NCc3ccc4c(c3)OCO4)nnc2n1 | -16% | 22% | -4% | 71µM* | -1% | ·
O=C(N(c1ccccc1)c1ccccc1)N(c1ccccc1)c1ccccc1 | -8% | ? | -3% | -21% | 6% | ·
COc1ccc(-c2[nH]c(-c3ccc(F)cc3)nc2SCC(=O)Nc2ccc(OC)c(OC)c2)cc1 | -7% | · | · | · | -1% | ·
CCNC(=O)N1c2ccc(OC)cc2C(C)=CC1(C)C | -3% | -13%[46.1 µM] | ? | -18% | 1% | 17%[38.3 µM]
CCOc1ccc2nc(N(CCN(C)C)C(=O)c3ccc4c(c3)CCCC4)sc2c1 | 4% | · | · | 50µM* | · | ·
CNC(=O)N(O)C1N(/N=C/c2ccccc2O)C(=S)SC1(C)C (centres undefined) | -15% | 35% | -17% | 45µM* | -2% | ·
CCOc1ccc(/C=N/NC(=O)c2[nH]ncc2Br)c(O)c1 | -8% | -19% | ? | 21% | 0% | -3%
O=c1[nH]c(NNC(=S)NCc2ccccc2)nc2c1C1(CCCCC1)Cc1ccccc1-2 | 0% | ? | ? | -14% | 2% | -10%
CC(=O)N1N=C(c2ccc(C)o2)CC1c1cccc(F)c1 (centres undefined) | -2% | -1% | ? | 40µM* | 2% | 2%
O=c1c[n+]([O-])c2ccccc2n1OCc1ccccn1 | -14% | -7%[46.1 µM] | ? | 1% | ? | 11%[38.3 µM]
CC(C)(CN)CN | · | · | · | · | · | -7%
CCCCCCc1cc2cc(-c3nnc(-c4ccccc4O)o3)c(=O)oc2cc1O | -3% | -13%[46.1 µM] | ? | 0% | 6.3µM* | -2%[38.3 µM]
Cc1ccccc1OCC(=O)NC(=S)Nc1ccc(N2CCOCC2)c(Cl)c1 | 42% | -13%[46.1 µM] | 7% | 8% | -1% | 9%[38.3 µM]
Cc1ccc(-n2c(CCC(=O)O)ccc2-c2cccs2)cc1C | -4% | -5%[46.1 µM] | ? | 45µM* | 1% | -6%[38.3 µM]
CCc1ccc(NC(=O)C2CCC(CNS(=O)(=O)c3ccc4c(c3)C(C)(C)C(=O)N4C)CC2)cc1 (centres undefined) | -4% | · | · | · | -2% | ·
Clc1ccccc1-c1nnc2sc(-c3ccc4c(c3)OCO4)nn12 | -15% | ? | ? | 10µM* | 1% | 20%[38.3 µM]
COc1ccc(C2C(C#N)=C3NC(=O)c4c(sc5c4CCCCC5)N3C3=C2C(=O)CC(C)(C)C3)cc1 (centres undefined) | -6% | ? | -25% | 56µM* | 0% | 9%[38.3 µM]
O=C(CN1C(=O)/C(=C/c2ccccc2)Sc2ccccc21)NCCCN1CCOCC1 | -3% | · | · | 0% | · | ·
CN(CC(=O)O)Cc1nc2ccccc2[nH]1 | -1% | 0%[46.1 µM] | -26% | 89µM* | 0% | 14%[38.3 µM]
C=CCn1c(=N)n(CC(O)COc2ccccc2OC)c2ccccc21 (centres undefined) | -6% | -3%[46.1 µM] | 3% | 22% | 1% | 7%[38.3 µM]
Cc1oc2c(O)c(O)ccc2c(=O)c1-c1ccccc1 | -8% | 8% | 13µM* | 50µM* | 4% | ·
SMILES | KAT2A inh | NPSR antag | KDM4E inh | Sfp PPTase inh | Epigenetic derep | IMPase Li cell
CC(NC(=O)c1cc2ccccc2o1)C(=O)O (centres undefined) | -2% | -3%[46.1 µM] | 6% | 5% | 1% | -1%[38.3 µM]
CCCN(CCC)CC(O)Cn1cc(/C=C/C(=O)c2ccc(OCC)cc2)c2ccccc21 (centres undefined) | -13% | · | · | · | 2% | ·
CCC(CC)C(=O)NCc1nc2cccnc2n1Cc1ccc(F)cc1 | -5% | · | · | · | 2% | ·
COc1ccc(-n2c(CCC(=O)O)ccc2-c2ccccc2)c(OC)c1 | 8% | · | · | · | 2% | ·
Cc1ccc(/C=N/n2cc(-c3ccccc3)[nH]c2=S)s1 | -5% | -46% | ? | 32µM* | ? | -9%
COc1ccccc1CNc1ncnc2c1c(-c1ccccc1)cn2-c1cccc(C)c1 | -10% | · | · | · | -1% | ·
COc1ccc(-c2csc(NC(=O)Cc3ccccc3)n2)cc1OC | -12% | · | · | 7% | · | ·
Cc1onc(C(=O)Nc2c(C)n(C)n(-c3ccccc3)c2=O)c1[N+](=O)[O-] | -29% | -3% | ? | 79µM* | 2% | ·
CC1C(=O)OC2CC34C5CC(C(C)(C)C)C36C(OC(=O)C6O)OC4(C(=O)O5)C21O (centres undefined) | · | · | 4% | 2% | -6% | 6%
Cc1cc(-c2cccs2)c(C#N)c(=S)[nH]1 | -6% | -9% | ? | 20µM* | 1% | ·
CCN(CC)S(=O)(=O)c1cccc(C(=O)N/N=C(\C)c2ccc(O)cc2O)c1 | 3% | -14% | 25µM* | 16% | -3% | -2%
COc1cc(OC)c(C(=O)NCc2nc(-c3ccccc3)no2)cc1OC | -2% | · | · | · | 1% | ·
COc1ccc(C2CC(=O)N3CN(C4CCCCC4)CSC3=C2C#N)cc1 (centres undefined) | 25µM* | · | · | · | 3% | ·
COc1cccc(Cn2c(=O)c(-c3cccs3)nc3cnc(N4CCNCC4)nc32)c1 | ? | · | · | 18µM* | · | 6%
Cc1cccc(/C=N\NC(=O)c2csnn2)c1 | -7% | -6%[46.1 µM] | 7% | 40µM* | 0% | 8%[38.3 µM]
O=C(O)c1ccccc1/C=N/NC(=O)c1cc(-c2ccco2)nc2ccccc12 | ? | -10% | ? | 10µM* | 0% | ·
COc1cccc(/C=N/NC(=O)Cn2nc(C)c([N+](=O)[O-])c2C)c1O | 0% | 3%[46.1 µM] | 11µM* | 12% | 0% | ·
Cc1cc(C)n(CCc2nc(-c3ccco3)cs2)n1 | -23% | -8%[46.1 µM] | -18% | 8.9µM* | ? | -7%[38.3 µM]
O=C(C1=C[C@H](c2ccccc2)C[C@H](OCc2ccc(CO)cc2)O1)N1CCN(Cc2ccccc2)CC1 | -6% | ? | 20µM* | 7% | -2% | 10%
CC(C)c1nn2c(=O)cc(COC(=O)c3cccc(NC(=O)COc4ccc(F)cc4)c3)nc2s1 | 3% | · | · | · | -3% | ·
Cc1cc(N2CCN(c3ccc(C(F)(F)F)cc3[N+](=O)[O-])CC2)c2ccccc2n1 | -21% | · | · | 71µM* | · | ·
COc1ccccc1CCNC(=O)CCSc1nc(-c2ccco2)cc(C(F)(F)F)n1 | -28% | ? | 6% | 56µM* | 0% | 10%
COc1ccc(N(C(=O)CSCC(=O)Nc2cc(C)on2)C(C(=O)NC2CCCCC2)c2ccc(O)c(O)c2)cc1 (centres undefined) | -7% | -50% | 11µM* | 7% | 0% | 0%

Source: PubChem
